CRE-bla Fsk: CRE-bla signaling modulation under forskolin stimulation. CHO CRE-bla reporter (cAMP response element driving beta-lactamase), forskolin EC10, beta-lactamase ratio. Potency, µM (highest dose often 38.2 µM), inactives show top-dose activity change, negative = inhibition, hits mostly activators. 71,000 compounds, 2.5% hits. AID 662; active means well fitted activation curve with a large enough effect in the signal ratio, with a control signal flat, not every such curve was filed as active; inconclusive means small, poorly fitted or top-dose-only effect, or effect the other way, or a change in a side signal; the % refers to the signal ratio; further: potency means the concentration at half of the fitted maximal effect; % of control where 0% means no effect
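CHO CRE-bla cells, overnight plating in Opti-MEM with 0.5% dialyzed FBS; cpd titration + EC10 NKH 477, 3 h 37 °C; CCF4 2 h RT; ex 405/em 460 vs 530 ratio → %Activity, AC50.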
4-MU autofl: 4-MU region autofluorescence; compound autofluorescence, 340/450 nm, 4-MU equivalents; hits give high values; max dye-equivalent concentration, M; 59,000 compounds, 11% hits; AID 589; in the data active means max dye-equivalent concentration above about 10 nM; inconclusive means mostly about 1.1 nM to 9.6 nM
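Compounds in 100 mM Tris, pH 8.0, sat 15 min at room temperature before fluorescence was read at 340 nm excitation/450 nm emission; a per-plate six-point 4-MU standard curve converted signals to dye-equivalent concentration at each compound concentration.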
AID923: qHTS Assay for Allosteric/Competitive Inhibitors of Caspase-1: Spectroscopic Profiling in AFC Spectral Region; compound fluorescence, AFC spectral region (405/520 nm); Potency, µM (top dose mostly 57.5 µM), inactives show top-dose fluorescence increase, hits mostly activators; 75,000 compounds, 1.1% hits; AID 923, 2007; further: potency means the concentration at half of the fitted maximal effect; 0% is about no effect
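Baseline compound fluorescence (AFC region, 405 nm ex/520 nm em) taken from the intercept of kinetic reads with 50 nM caspase-1 and 5 uM Ac-WEHD-AFC; normalized to an on-plate AFC standard curve; compounds titrated up to 57 uM.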
HADH2 inh: blocks human hydroxyacyl-CoA dehydrogenase type II; recombinant HADH2, NADH fluorescence, beta-hydroxybutyryl-CoA; Potency, µM (titrated, usually from 57.1 µM), inactives show at the highest dose activity change, negative = inhibition, hits mostly inhibitors; 73,000 compounds, 3.4% hits; AID 886; further: potency means the concentration at half of the fitted maximal effect; on the % scale 0 is the no-effect control and ±100 the full control effect; nearly all actives have a fitted effect of over 60% in size
Target sequence (Q99714 whole entry, looked up, one chain of several): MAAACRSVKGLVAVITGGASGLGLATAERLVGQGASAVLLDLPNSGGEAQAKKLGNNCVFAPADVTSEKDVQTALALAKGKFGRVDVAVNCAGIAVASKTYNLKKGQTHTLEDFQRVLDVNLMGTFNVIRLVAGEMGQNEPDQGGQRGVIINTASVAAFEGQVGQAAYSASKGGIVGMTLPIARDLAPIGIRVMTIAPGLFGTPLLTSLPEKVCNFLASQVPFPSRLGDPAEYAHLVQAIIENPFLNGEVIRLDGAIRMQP
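Buffer 100 mM Tris-HCl pH 9.0/0.01% Tween-20; HADH2 20 nM; NAD+ 1 mM; beta-hydroxybutyryl-CoA 90 uM (all final). 15 min cpd preincubation, RT.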
HSD17B inhib: blocks hydroxysteroid 17-beta dehydrogenase activity. Q99714. recombinant HSD17B10, NADH fluorescence kinetic. Potency, µM (highest dose often 57.1 µM), without a hit: top-dose activity change, negative = inhibition, usual class: inhibitors. 75,000 compounds, 7.6% hits. AID 893;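 further: the protocol describes HADH2 (HSD17B10) and not the HSD17B4 of the title; potency means the concentration at half of the fitted maximal effect; on the % scale 0 is the no-effect control and ±100 the full control effect; nearly all actives have a fitted effect of over 70% in size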
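20 nM HADH2, pH 9.0 Tris/Tween; cpd preinc 15 min RT; start w/ 1 mM NAD+ + 90 uM b-hydroxybutyryl-CoA; kinetic fluor ex360/em450 q30s x 4 min; delta last-first.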
A350 fluor: A350 region autofluorescence. Compound autofluorescence, 340/450 nm, Alexa 350 dye-equivalents; hits give high values. max dye-equivalent concentration, M. 59,000 compounds, 11% hits. AID 590; in the data active means max dye-equivalent concentration above about 10 nM; inconclusive means mostly about 1.1 nM to 9.6 nM
* hit, by the source's call; i = inactive; ? = inconclusive; nt = no result shown; [ ] = dose if it differs, or a comment. Most compounds without a hit are left out; they make up all but 14% or so of the library. Unless noted, the call rests on the fitted dose curve; in most records, active means well fitted curve in the direction sought with a large enough effect; inconclusive means small, poorly fitted or top-dose-only effect, or another doubt; inactive means no such curve, though single readings can be large; an effect the other way counts as inactive or inconclusive.

SMILES | CRE-bla Fsk | 4-MU autofl | AID923 | HADH2 inh | HSD17B inhib | A350 fluor
Cc1cccn2c(=O)c(/C=N/O)c(N3CCCCC3)nc12 | -1% | 1.3e-08M* | 1% | 107% | 3% | 1.5e-08M*
CC(Cc1ccccc1)C(=O)NCC1CC1 (stereo not given) | -4% | nt | 0% | -2% | 14% | nt
COc1cc(-c2nc(-c3ccccn3)no2)cc(OC)c1OC | 1.3µM* | nt | 1% | 5%[11.4 µM] | 2% | nt
CC(=O)c1oc2ccccc2c1N | -7% | 1.3e-08M* | 1% | -9% | 1% | 1.3e-08M*
CC(=O)N1CCC2(CC1)CCN(c1ncccn1)CC2 | 2% | i | 1% | -8% | -24% | i
CC1=C2[C@@H]([C@H](C)CC[C@H]2/C=C(\C)C(=O)O)[C@H](O)C1 | 7% | nt | -3% | -11% | -9% | nt
CCCC(=O)Nc1nc2ccc(OC)cc2s1 | 13% | nt | 3% | -17% | -10% | nt
CCOC(=O)N/N=C1/C[C@@H](O)[C@@H](O)[C@@H]2[C@@H]3C(=O)N(c4cccc(Oc5ccccc5)c4)C(=O)[C@H]3CC[C@H]12 | nt | nt | -4%[11.5 µM] | 16%[11.4 µM] | 3%[11.4 µM] | nt
CCNC(=O)N1c2ccc(OC)cc2C(C)=CC1(C)C | 12% | 5.5e-08M* | 12% | ? | 32µM* | 6.2e-08M*
CCCC[C@@H]1C[C@H]1C(NC(=O)c1cccs1)c1ccc(Cl)cc1 (stereo not given in full) | 1% | nt | 2% | 3% | 2% | nt
Cc1cccc(-n2c(SCC(=O)NCc3ccco3)nnc2-c2ccco2)c1 | ? | i | -1% | -4% | -1% | i
Cc1noc(C)c1-c1nc(Nc2ccc(F)cc2)c2ccccc2n1 | 15% | ? | 2% | 13µM* | i | ?
Cc1cccc(CNc2ncncc2-c2ccccc2CN(C)C)c1 | 0% | i | 2% | 13% | 4% | ?
CC(C)OCC(O)CN (stereo not given) | 25% | 1.7e-08M* | 0% | -5% | 0% | ?
CCOC(=O)c1oc2ccccc2c1NC(=O)c1cccc(OC)c1 | 3.2µM* | 1.5e-08M* | 2% | ? | ? | 1.5e-08M*
OC[C@@H]1O[C@H](O)[C@@H](Cl)[C@H](O)[C@@H]1O | 2% | i | 0% | -16% | 3% | i
CCOc1cc(-c2nc(-c3cc(OC)c(OC)c(OC)c3)no2)cc(OCC)c1OCC | -9% | i | -3% | 1% | -5% | i
CC(C)C[C@@H](CC(=O)N[C@@H](CCC(=O)O)CC(=O)O)NC(=O)[C@@H]1CCCC[C@H]1NC(=O)C[C@@H](NC(=O)C[C@H](Cc1ccccc1)NC(=O)[C@@H]1CNCC[C@H]1N)C(C)C | 1% | nt | nt | 4% | nt | nt
C/C=C1/C(=O)C[C@H]2[C@@H]3CCC4=CC(=O)CC[C@]4(C)[C@H]3CC[C@]12C | -19% | nt | -3% | -7% | -8% | nt
CC(C)=NO[C@@H](C)c1cn([C@H](CO)Cc2ccccc2)nn1 | nt | nt | -2%[11.5 µM] | -13%[11.4 µM] | 4%[11.4 µM] | nt
CCn1nnc(-c2ccccc2NC(=O)c2cc(OC)c(OC)c(OC)c2)n1 | 2.5µM* | i | -1% | 23% | 7% | i
O=C(c1ccco1)n1nc(-c2ccc(Cl)cc2)nc1NCc1ccco1 | -13% | 1.8e-08M* | 0% | -3% | 36% | 1.6e-08M*
CCN(CC)C(=O)N1c2ccccc2CC(N(CC)CC)c2ccccc21 (stereo not given) | ? | 1.2e-08M* | 0% | 14% | 2% | ?
O=C(O)CNc1ccc(C(=O)O)cc1 | 1%[7.6 µM] | i | 1%[11.5 µM] | 2%[11.4 µM] | -3%[11.4 µM] | i
COc1ccc(C(=O)OCCNC(=O)c2c(Cl)nc3ccccn23)cc1 | 0.4µM* | i | -1% | 6% | 3% | ?
CCC(/C=C/C(C)C1CCC2C3CC=C4CC(O)CC[C@@]4(C)C3CC[C@@]12C)C(C)C (stereo not given in full) | nt | nt | 0% | nt | -4% | nt
CCN(CC)CCCN1C(=O)c2oc3ccccc3c(=O)c2C1c1cccnc1 (stereo not given) | 0% | 1.2e-08M* | 3% | ? | ? | 1.3e-08M*
Cc1cccc(NC(=O)c2cnc3sccn3c2=O)c1 | -5% | nt | 3% | ? | 32µM* | nt
CC(C)(CO)[C@H](O)C(=O)NCCC(=O)O | 2%[17.1 µM] | i | 3%[25.7 µM] | 2%[25.6 µM] | -2%[25.6 µM] | i

High-throughput results from PubChem.
